Legend:
Details in all cases: concentration: 1 μM, replicates: in singlicate; n = 1
[1] = test system: PAK4
[2] = test system: PAK6
[3] = test system: PAK7
[4] = test system: T1, PCTK1
T1 construct: gene CDK16

[5] = test system: T2, PCTK2
T2 construct: gene CDK17

[6] = test system: T3, PCTK3
T3 construct: gene CDK18

[7] = test system: PDGFRA
[8] = test system: PDGFRB
[9] = test system: PDPK1
[10] = test system: PFTAIRE2
[11] = test system: T4, PFTK1
T4 construct: gene CDK14

[12] = test system: PHKG1
[13] = test system: PHKG2
[14] = test system: PIK3C2B
[15] = test system: PIK3C2G
[16] = test system: PIK3CA
[17] = test system: PIK3CB
[18] = test system: PIK3CD
[19] = test system: PIK3CG
[20] = test system: T5, PIK4CB
T5 construct: gene PI4KB
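Further: KINOMEscan kinase panel screen.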

Row | SMILES | %Inh [1] [%] | %Inh [2] [%] | %Inh [3] [%] | %Inh [4] [%] | %Inh [5] [%] | %Inh [6] [%] | %Inh [7] [%] | %Inh [8] [%] | %Inh [9] [%] | %Inh [10] [%] | %Inh [11] [%] | %Inh [12] [%] | %Inh [13] [%] | %Inh [14] [%] | %Inh [15] [%] | %Inh [16] [%] | %Inh [17] [%] | %Inh [18] [%] | %Inh [19] [%] | %Inh [20] [%]
1 | Cc1cccc(-c2nc(Nc3ccc4ncsc4c3)c3ccccc3n2)n1 [GW867588] | 8 | 0 | 8 | 0 | 0 | 0 | 33 | 0 | 0 | 0 | 0 | 0 | 0 | 0 | 10 | 0 | 0 | 30 | 0 | 28
2 | O=C(Nc1n[nH]c2cc(-c3cccc(F)c3)ccc12)C1CC1 [SB-735464] | 0 | 0 | 0 | 5 | 6 | 0 | 42 | 67 | 0 | 26 | 3 | 0 | 0 | 19 | 20 | 0 | 4 | 14 | 16 | 18
3 | COc1cc2c(cc1OC[C@@H](O)CO)ncc1c3ccc(C#N)cc3[nH]c21 | 0 | 0 | 11 | 0 | 0 | 0 | 99.2 | 91.4 | 8 | 6 | 0 | 95.5 | 99.2 | 0 | 0 | 18 | 0 | 2 | 9 | 0
4 | O=C(NOCC1CC1)c1ccc(F)c(F)c1Nc1ccc(I)cc1Cl | 0 | 0 | 3 | 0 | 0 | 1 | 0 | 8 | 0 | 0 | 0 | 0 | 0 | 0 | 0 | 15 | 0 | 0 | 0 | 100
5 | COc1ccc(Nc2ncc(C#N)c(Nc3ccccc3C(N)=O)n2)cc1N1CCN(C)CC1.Cl [GSK1558669] | 99.2 | 93.9 | 99.9 | 99.2 | 98.2 | 88 | 97.9 | 100 | 37 | 97.6 | 99.4 | 89 | 85 | 0 | 0 | 0 | 0 | 0 | 0 | 15
6 | Fc1ccc(-c2ncn(CCCN3CCOCC3)c2-c2cccnc2)cc1 [SB-211743] | 7 | 0 | 0 | 0 | 0 | 0 | 0 | 0 | 1 | 0 | 0 | 3 | 0 | 0 | 0 | 10 | 0 | 0 | 0 | 17
7 | Fc1ccc(-c2ncn(CCCN3CCOCC3)c2-c2ccccn2)cc1 [SB-211742] | 0 | 8 | 0 | 0 | 2 | 0 | 0 | 0 | 0 | 20 | 0 | 50 | 0 | 0 | 0 | 0 | 0 | 0 | 0 | 0
